Where a name gives a salt, the structure may show the parent alone.
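Note: breast cancer cell viability read out with the CCK-8 kit after co-treatment of each compound with the ferroptosis inducer RSL3.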

The experiment relates to MDA-MB-231. Kind of experiment: relative cell viability, compound + RSL3, vs DMSO (fraction of DMSO control); higher = less growth inhibition. Conditions: 72 h.
Consider `CCCCCCCCCCCCC/C=C/[C@@H](O)[C@@H](N)CO` + COC(=O)c1ccc([C@H]2c3[nH]c4ccccc4c3C[C@H](C(=O)OC)N2C(=O)CCl)cc1 [RSL3], for which the relative cell viability amounted to 0.167.
On to `Cc1cnc(C(=O)NCCc2ccc(S(=O)(=O)NC(=O)NC3CCCCC3)cc2)cn1` [Glipizide] + COC(=O)c1ccc([C@H]2c3[nH]c4ccccc4c3C[C@H](C(=O)OC)N2C(=O)CCl)cc1 [RSL3], for which the relative cell viability is 0.484.
The value for `CC(=O)Nc1nc(C)c(S(=O)(=O)Nc2ccc(C(O)(C(F)(F)F)C(F)(F)F)cc2)s1` + COC(=O)c1ccc([C@H]2c3[nH]c4ccccc4c3C[C@H](C(=O)OC)N2C(=O)CCl)cc1 [RSL3] was 0.952.
The value for `O=c1oc2ccccc2cc1O` [3-Hydroxycoumarin] + COC(=O)c1ccc([C@H]2c3[nH]c4ccccc4c3C[C@H](C(=O)OC)N2C(=O)CCl)cc1 [RSL3] was 0.682.
The value for `CCN(CC)C(=O)N1CCN(C)CC1` [Diethylcarbamazine citrate] + COC(=O)c1ccc([C@H]2c3[nH]c4ccccc4c3C[C@H](C(=O)OC)N2C(=O)CCl)cc1 [RSL3] was 0.581; that for `CC1(C)C[C@H]2C3=CC[C@@H]4[C@@]5(C)CC[C@H](O)[C@@](C)(CO)[C@@H]5CC[C@@]4(C)[C@]3(C)C[C@H](O)[C@@]2(CO)[C@@H](O)[C@@H]1O` [Gymnemagenin] + COC(=O)c1ccc([C@H]2c3[nH]c4ccccc4c3C[C@H](C(=O)OC)N2C(=O)CCl)cc1 [RSL3] was 0.657.
In the case of `CCC(=O)O[C@]1(C(=O)CCl)[C@@H](C)C[C@H]2[C@@H]3C[C@H](F)C4=CC(=O)C=C[C@]4(C)[C@@]3(F)[C@@H](O)C[C@@]21C` [Halobetasol Propionate] + COC(=O)c1ccc([C@H]2c3[nH]c4ccccc4c3C[C@H](C(=O)OC)N2C(=O)CCl)cc1 [RSL3], the relative cell viability was determined as 0.592.
The value for `CCCC[S+]([O-])c1sc2nc(-c3cccs3)cc(-c3ccccc3)c2c1N` (stereo not drawn) + COC(=O)c1ccc([C@H]2c3[nH]c4ccccc4c3C[C@H](C(=O)OC)N2C(=O)CCl)cc1 [RSL3] was 0.513.

(Values after the supplement of paper PMC9492666.)
